The results in this text go back to article PMC8384837, “Expanding the binding specificity for RNA recognition by a PUF domain”.

Common to all, as to experiment: yeast three-hybrid, YBZ-1, SC-Leu-His + 0.5 mM 3-AT, 4 days
Common to all, as to conditions: tags: N-Gal4 AD-HA kept; label: inside an RPR1-promoter hybrid RNA with tandem MS2 sites; ssRNA

In test [1] the target is PUM1 PUF domain R4-DFS (Homo sapiens, UniProt Q14671 828-1176, N971D;H972F;Q975S). The procedure, abridged:
(§1)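 A centromeric plasmid in strain YBZ-1 co-expressed Pumilio-1 PUF domain libraries, randomized at the three base-contacting residues of each repeat, with matching RNA elements; the strain carries a LexA–MS2 coat fusion and a HIS3 reporter. After four days on SC-Leu (input) or SC-Leu-His + 0.5 mM 3-AT (selection), the repeat regions were PCR-amplified and Illumina-sequenced. The interaction score is the log change in variant frequency from input to selection, using log2 and a pseudocount of 1 where absent.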

For test [2], the target named is PUM1 PUF domain R8-SWQ (Homo sapiens, UniProt Q14671 828-1176, N1122S;Y1123W). The method in brief: as §1
For test [3], the target named is PUM1 PUF domain R4-DYM (Homo sapiens, UniProt Q14671 828-1176, N971D;H972Y;Q975M). The procedure, abridged:
as §1

Test [4] addresses PUM1 PUF domain R3-SRN (Homo sapiens, UniProt Q14671 828-1176, C935S;Q939N). The method in brief: as §1
The target of test [5] is PUM1 PUF domain R5-LWS (Homo sapiens, UniProt Q14671 828-1176, C1007L;R1008W;Q1011S). The method in brief: as §1
In test [6] the target is PUM1 PUF domain R3-SCK (Homo sapiens, UniProt Q14671 828-1176, C935S;R936C;Q939K). The method in brief:
as §1

Test [7] concerns the target PUM1 PUF domain R3-RAR (Homo sapiens, UniProt Q14671 828-1176, C935R;R936A;Q939R). The method in brief:
as §1

Test [8] deals with PUM1 PUF domain R4-FNA (Homo sapiens, UniProt Q14671 828-1176, N971F;H972N;Q975A). The procedure, abridged: as §1
For test [9], the target named is PUM1 PUF domain R1-LWK (Homo sapiens, UniProt Q14671 828-1176, S863L;R864W;Q867K). The method in brief:
as §1

Test [10] deals with PUM1 PUF domain R5-RPM (Homo sapiens, UniProt Q14671 828-1176, C1007R;R1008P;Q1011M). The method in brief:
as §1

Sequence of PUM1 PUF domain R5-LWS (Q14671 828-1176 C1007L/R1008W/Q1011S): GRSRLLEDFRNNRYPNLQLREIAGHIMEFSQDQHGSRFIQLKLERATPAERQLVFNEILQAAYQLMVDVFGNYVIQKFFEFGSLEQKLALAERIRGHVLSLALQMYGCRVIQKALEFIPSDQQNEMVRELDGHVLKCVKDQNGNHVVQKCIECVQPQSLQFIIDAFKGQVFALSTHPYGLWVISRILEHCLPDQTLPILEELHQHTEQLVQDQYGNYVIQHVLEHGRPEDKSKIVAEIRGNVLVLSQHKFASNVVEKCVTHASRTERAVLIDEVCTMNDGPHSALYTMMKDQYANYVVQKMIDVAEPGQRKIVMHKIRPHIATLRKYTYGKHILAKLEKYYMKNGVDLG

Take “GGCUAGAACUAGUGGAUCCCCCGGCGCCCGGCGGCUCGAGCCCGGGUAAGUGUAAAUAGUCUGCAUGCCGCCGGGCGCCAUGCCUGCAGGUCGACUCUAGAAAACAUG”: the binding signal in test [1] is 6.43 log2 enrichment (interaction score); in test [2], 4.66 log2 enrichment (interaction score); in test [3], 4.83 log2 enrichment (interaction score); in [4], 4.26 log2 enrichment (interaction score); in test [5] it was 2.04 log2 enrichment (interaction score).
Regarding “GGCUAGAACUAGUGGAUCCCCCGGCGCCCGGCGGCUCGAGCCCGGGUAAGUGUGAAUAGUCUGCAUGCCGCCGGGCGCCAUGCCUGCAGGUCGACUCUAGAAAACAUG”, the binding signal in test [5] is 1.62 log2 enrichment (interaction score).
As for “GGCUAGAACUAGUGGAUCCCCCGGCGCCCGGCGGCUCGAGCCCGGGUAAGUGUAAUUAGUCUGCAUGCCGCCGGGCGCCAUGCCUGCAGGUCGACUCUAGAAAACAUG”, the values for the binding signal in test [6] and in test [7] were 3.52 log2 enrichment (interaction score) and 3.75 log2 enrichment (interaction score), respectively.
As to “GGCUAGAACUAGUGGAUCCCCCGGCGCCCGGCGGCUCGAGCCCGGGUAAGUGUAAGUAGUCUGCAUGCCGCCGGGCGCCAUGCCUGCAGGUCGACUCUAGAAAACAUG”, the binding signal in [4] was 1.88 log2 enrichment (interaction score).
With “GGCUAGAACUAGUGGAUCCCCCGGCGCCCGGCGGCUCGAGCCCGGGUAAGUGUAUAUAGUCUGCAUGCCGCCGGGCGCCAUGCCUGCAGGUCGACUCUAGAAAACAUG”, the figures for the binding signal in [1] and in test [8] were 6.8 log2 enrichment (interaction score) and 2.23 log2 enrichment (interaction score), respectively.
Take “GGCUAGAACUAGUGGAUCCCCCGGCGCCCGGCGGCUCGAGCCCGGGUAAGUGUAAAUCGUCUGCAUGCCGCCGGGCGCCAUGCCUGCAGGUCGACUCUAGAAAACAUG”: the binding signal in test [9] is 4.58 log2 enrichment (interaction score).
Turning to “GGCUAGAACUAGUGGAUCCCCCGGCGCCCGGCGGCUCGAGCCCGGGUAAGUGUUAAUAGUCUGCAUGCCGCCGGGCGCCAUGCCUGCAGGUCGACUCUAGAAAACAUG”, the figures for the binding signal in test [10] and in test [5] were 2.25 log2 enrichment (interaction score) and 2.93 log2 enrichment (interaction score), respectively.
In the case of “GGCUAGAACUAGUGGAUCCCCCGGCGCCCGGCGGCUCGAGCCCGGGUAAGUGUCAAUAGUCUGCAUGCCGCCGGGCGCCAUGCCUGCAGGUCGACUCUAGAAAACAUG”, the binding signal in [5] was 2.81 log2 enrichment (interaction score).
Turning to “GGCUAGAACUAGUGGAUCCCCCGGCGCCCGGCGGCUCGAGCCCGGGUAAGUGUACAUAGUCUGCAUGCCGCCGGGCGCCAUGCCUGCAGGUCGACUCUAGAAAACAUG”, in test [3], the binding signal is 5.08 log2 enrichment (interaction score).
